In PubChem BioAssay (NCATS):
Inconclusive results are not listed. Calls of active or inactive are those of the source. Calls come from the whole dose curve; as a rule, active = well fitted curve in the direction sought with a large enough effect; inconclusive = small, poorly fitted or top-dose-only effect, or another doubt; inactive = no such curve, though single readings can be large; an effect the other way counts as inactive or inconclusive.

What was measured:
C33A = test: Primary qHTS to identify gynecologic anti-cancer compounds using libraries of approved drugs and bioactive compounds (AID 1345084); conditions: Gynecologic cancer cell panel viability, ATPlite luminescence, 48 h; series mostly up to 57.5 µM; note: nearly all actives have a fitted effect of over 55% in size
Method in brief: (§1)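 Cells, 1,000 per well, plated 16 h, then exposed 48 h at 37 C to compounds. Viability by ATPlite luminescence after 15 min at room temperature.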

CASKI = test: as above; conditions: Gynecologic cancer cell panel viability, ATPlite luminescence, 48 h; series mostly up to 57.5 µM
Method in brief: as §1

Es-2 = test: as above; conditions: Gynecologic cancer cell panel viability, ATPlite luminescence, 48 h; series mostly up to 57.5 µM
Method in brief: as §1

HeLa = test: as above; conditions: Gynecologic cancer cell panel viability, ATPlite luminescence, 48 h; series mostly up to 57.5 µM
Method in brief: as §1

Hek293T = test: as above; conditions: Gynecologic cancer cell panel viability, ATPlite luminescence, 48 h, control line for the selectivity index; series mostly up to 57.5 µM
Method in brief: as §1

JEG-3 = test: as above; conditions: Gynecologic cancer cell panel viability, ATPlite luminescence, 48 h; series mostly up to 57.5 µM
Method in brief: as §1

OV90 = test: as above; conditions: Gynecologic cancer cell panel viability, ATPlite luminescence, 48 h; series mostly up to 57.5 µM
Method in brief: as §1

PA-1 = test: as above; conditions: Gynecologic cancer cell panel viability, ATPlite luminescence, 48 h; series mostly up to 57.5 µM
Method in brief: as §1

SKOV3 = test: as above; conditions: Gynecologic cancer cell panel viability, ATPlite luminescence, 48 h; series mostly up to 57.5 µM
Method in brief: as §1

Tov-21-G = test: as above; conditions: Gynecologic cancer cell panel viability, ATPlite luminescence, 48 h; series mostly up to 57.5 µM
Method in brief: as §1

Tov112D = test: as above; conditions: Gynecologic cancer cell panel viability, ATPlite luminescence, 48 h; series mostly up to 57.5 µM
Method in brief: as §1

NIH3T3 = test: qHTS assay to identify novel small-molecules to repurpose for Merkel cell carcinoma treatment (AID 1296009); conditions: MCC and control cell lines, CellTiter-Glo viability, 72 h; at 44.8 µM (top of the series) unless noted; note: nearly all actives have a fitted effect of over 60% in size
Method in brief: (§2)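 CellTiter-Glo luminescence after 72 hr compound exposure at 37 degree celsius gave cell viability. Libraries NPC and MIPE were run as 8- and 11-point dose responses; RLUs normalized to DMSO (negative) and no-cell (cytotoxicity) controls.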

UISO = test: as above; conditions: MCC and control cell lines, CellTiter-Glo viability, 72 h; series mostly up to 46 µM
Method in brief: as §2

WaGa = test: as above; conditions: MCC and control cell lines, CellTiter-Glo viability, 72 h; series mostly up to 46 µM
Method in brief: as §2

[1] = qHTS assay to identify inhibitors of the type 1 interferon - major histocompatibility complex class I in skeletal muscle: Counter screen cell viability and HiBit confirmation (AID 1347412); conditions: iHSKM muscle cells + IFN-b, HiBiT or CellTiter-Glo, 24 h; note: nearly all actives have a fitted effect of over 60% in size
Method in brief: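 Human myoblast knock-in line, 4.0 ng/ml IFN-beta stimulation, 24 h compound treatment. Endpoints: HiBiT lytic luminescence (HLA-B level) and CellTiter Glo (ATP). Dosing 12 concentrations, 3-fold steps, 46 uM highest final.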

MKL-2 = test: qHTS assay to identify novel small-molecules to repurpose for Merkel cell carcinoma treatment (AID 1296009); conditions: MCC and control cell lines, CellTiter-Glo viability, 72 h; series mostly up to 46 µM; note: nearly all actives have a fitted effect of over 60% in size
Method in brief: as §2

[2] = Drug repurposing screens with cells derived from glioblastoma tumor samples (AID 1345199); conditions: GBM patient neurospheres viability, ATP luminescence, 48 h; note: nearly all actives have a fitted effect of over 40% in size
Method in brief: (§3)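 Primary testing used CD133+ neurospheres from four GBM patients, seven concentrations, 48 h exposure and ATP-based viability; confirmation added three slower-growing patient lines.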

astro = test: as above; conditions: viability, ATP luminescence, 48 h; series mostly up to 45.9 µM
Method in brief: as §3

[3] = at 46.1 µM (top of the series), tumour line C
[4] = at 45.9 µM (top of the series), tumour line B
[5] = at 45.9 µM (top of the series), tumour line D
[6] = at 46 µM (top of the series), tumour line A
% is set by controls: 0 for no effect and ±100 for the full control effect; potency is the fitted concentration of half-maximal effect.

CO[C@H]1C=CO[C@@]2(C)Oc3c(C)c(O)c4c(O)c(c5c(c4c3C2=O)NC2(CCN(CC(C)C)CC2)N=5)=NC(=O)C(C)=CC=C[C@H](C)[C@H](O)[C@@H](C)[C@@H](O)[C@@H](C)[C@H](OC(C)=O)[C@H]1C
inactive: Potency (C33A) | Potency (CASKI) | Potency (Es-2) | Potency (HeLa) | Potency (Hek293T) | Potency (JEG-3) | Potency (OV90) | Potency (PA-1) | Potency (SKOV3) | Potency (Tov-21-G) | Potency (Tov112D)

CO[C@H]1C[C@@H]2CC[C@@H](C)[C@@](O)(O2)C(=O)C(=O)N2CCCC[C@@H]2C(=O)O[C@H]([C@@H](C)C[C@@H]2CC[C@H](O)[C@H](OC)C2)CC(=O)[C@H](C)C=C(C)[C@@H](O)[C@@H](OC)C(=O)[C@H](C)C[C@H](C)C=CC=CC=C1C
inactive: outcome (NIH3T3) inactive; activator | Potency (UISO)

O=c1c(O)c(-c2ccc(O)cc2)oc2cc(O)cc(O)c12
active: Potency (WaGa) 3.72 µM

CC(C)n1nc(-c2ccc3oc(N)nc3c2)c2c(N)ncnc21
active: Potency (UISO) 0.0264 µM | Potency (CASKI) 2.24 µM | Potency (HeLa) 12.6 µM | Potency (Hek293T) 0.316 µM | Potency (OV90) 0.316 µM | Potency (Tov-21-G) 0.316 µM | Potency ([1]; HiBiT) 0.0991 µM

CC(C)(C)NC(=O)Nc1cccc(Nc2ncc(F)c(NC(C)(C)CO)n2)c1
inactive: Potency (MKL-2) | Potency (UISO) | Potency (C33A) | Potency (CASKI) | Potency (Es-2) | Potency (Hek293T) | Potency (JEG-3) | Potency (OV90) | Potency (PA-1) | Potency (SKOV3) | Potency (Tov-21-G) | Potency (Tov112D)

CC(=O)OC1C(C)OC(Oc2c(-c3ccc(O)cc3)oc3cc(O)cc(O)c3c2=O)C(O)C1OC(C)=O (stereo unspecified)
inactive: Potency (UISO)

COc1cc2ncnc(Nc3ccc(F)c(Cl)c3)c2cc1OCCCN1CCOCC1
inactive: Potency (C33A) | Potency (CASKI) | Potency (Es-2) | Potency (HeLa) | Potency (Hek293T) | Potency (JEG-3) | Potency (OV90) | Potency (PA-1) | Potency (Tov112D) | activity, negative = cell killing [2, 3] -12.4%
active: Potency (MKL-2) 13.3 µM | Potency (UISO) 26.6 µM | Potency (SKOV3) 10 µM | Potency ([2]; tumour line A) 5.62 µM | Potency ([2]; tumour line B) 17.8 µM | Potency ([2]; tumour line D) 8.91 µM | Potency (astro) 20 µM

CC(C)(C(=O)NCC(F)(F)C(F)(F)F)C(=O)N[C@@H]1C(=O)Nc2ccccc2-c2ccccc21
inactive: outcome (NIH3T3)

Oc1ccc(C2CCN(c3ccnc4ccccc34)CC2)cc1O
inactive: Potency (UISO) | activity change, negative = inhibition ([1]; Viability, at 45.9 µM (top of the series)) -0.0528%

COc1cc(N2CCC(N3CCN(C)CC3)CC2)ccc1Nc1ncc(Cl)c(Nc2ccccc2S(=O)(=O)C(C)C)n1
active: Potency (CASKI) 7.94 µM | Potency (HeLa) 3.16 µM | Potency (PA-1) 10 µM | Potency (Tov-21-G) 7.08 µM | Potency ([1]; HiBiT) 17.6 µM
inactive: Potency (MKL-2) | Potency (UISO) | Potency (JEG-3)

Cc1ccc(F)c(NC(=O)Nc2ccc(-c3cccc4[nH]nc(N)c34)cc2)c1
inactive: Potency (MKL-2) | Potency (WaGa)

NS(=O)(=O)c1ccc(NC2=CC(=O)c3ccccc3C2=O)cc1
active: Potency (UISO) 2.64 µM | Potency ([1]; HiBiT) 3.52 µM | Potency ([1]; Viability) 4.97 µM

CN[C@@H](C)C(=O)N[C@H]1CN(C(=O)CC(C)C)CC[C@H]2CC[C@@H](C(=O)NC(c3ccccc3)c3ccccc3)N2C1=O
inactive: Potency (MKL-2) | Potency (C33A) | Potency (Es-2) | Potency (Hek293T) | Potency (JEG-3) | Potency (OV90)
active: Potency (SKOV3) 7.94 µM | Potency (Tov-21-G) 5.62 µM

CC(C)[C@H](CO)Nc1nc(Nc2ccc(C(=O)O)c(Cl)c2)c2ncn(C(C)C)c2n1
inactive: outcome (NIH3T3) inactive [at 17.4 µM] | Potency (C33A) | Potency (CASKI) | Potency (Es-2) | Potency (HeLa) | Potency (Hek293T) | Potency (JEG-3) | Potency (OV90) | Potency (PA-1) | Potency (SKOV3) | Potency (Tov-21-G) | Potency (Tov112D)

CNC(=O)c1ccccc1Sc1ccc2c(C=Cc3ccccn3)n[nH]c2c1
active: Potency (WaGa) 11.8 µM

O=C(Nc1ccccc1-c1cn2c(CN3CCNCC3)csc2n1)c1cnc2ccccc2n1
active: Potency ([1]; HiBiT) 11.1 µM | Potency ([1]; Viability) 15.7 µM
inactive: Potency (WaGa) | Potency (C33A) | Potency (CASKI) | Potency (Es-2) | Potency (HeLa) | Potency (Hek293T) | Potency (JEG-3) | Potency (OV90) | Potency (PA-1) | Potency (SKOV3) | Potency (Tov-21-G) | Potency (Tov112D)

O=C1c2c(O)cc(O)cc2O[C@H](c2cc(O)c(O)c(O)c2)[C@H]1O
inactive: Potency (UISO)
active: Potency (WaGa) 2.35 µM

N#C[C@H]1C[C@H]2C[C@@H]2N1C(=O)[C@@H](N)C12CC3CC(CC(O)(C3)C1)C2
inactive: activity, negative = cell killing [2, 4] -2.78% | activity, negative = cell killing [2, 5] -16.4% | activity, negative = cell killing [2, 6] -21.1% | activity, negative = cell killing [2, 3] 4.9% | Potency (astro)

NC[C@@H]1O[C@@H](O[C@H]2[C@@H](O)[C@H](O[C@@H]3[C@@H](O)[C@@H](N)C[C@H](N)[C@H]3O[C@H]3O[C@H](CN)[C@@H](O)[C@@H](O)[C@H]3N)O[C@H]2CO)[C@H](N)[C@@H](O)[C@@H]1O
inactive: activity, negative = cell killing [2, 4] 5.16% | activity, negative = cell killing [2, 5] 4.28% | activity, negative = cell killing [2, 6] -29.1% | activity, negative = cell killing [2, 3] 9.32% | Potency (astro)

CC/C(=C(\c1ccccc1)c1ccc(OCCN(C)C)cc1)c1ccccc1
active: Potency (MKL-2) 26.6 µM | Potency (UISO) 21.1 µM | Potency (astro) 25.1 µM
inactive: Potency (C33A) | Potency (CASKI) | Potency (Es-2) | Potency (HeLa) | Potency (Hek293T) | Potency (JEG-3) | Potency (Tov-21-G) | Potency (Tov112D)

C=CCc1ccc(O)c(-c2ccc(O)c(CC=C)c2)c1
inactive: Potency (WaGa)

COc1ccc(C2Sc3ccccc3N(CCN(C)C)C(=O)C2OC(C)=O)cc1 (stereo unspecified)
inactive: Potency (C33A) | Potency (CASKI) | Potency (Es-2) | Potency (HeLa) | Potency (Hek293T) | Potency (JEG-3) | Potency (OV90) | Potency (PA-1) | Potency (Tov-21-G) | Potency (Tov112D)
